Platelet DG rel = inhibitors of platelet dense granule secretion, primary screen, cell-based, MLPCN, human platelets; human platelet-rich plasma, SFLLRN dense granule ATP release, luminescence; inhibition, %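 (compounds screened at 7.5 µM in platelet-rich plasma)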; 300,000 tested, 0.22% active; AID 1663, 2009;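 active = mean replicate score, as percent of positive control, at or above 50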
Rtt109 Vps75 = inhibitors of C. albicans Rtt109/Vps75 HAT, primary screen, biochemical, ThioGlo CoA-SH fluorescence, plate reader; purified Rtt109/Vps75, 4 h; inhibition, % at 34.9 µM; 330,000 tested, 0.16% active;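 active = inhibition of at least 50% in every replicate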
Target sequence (Q5AAJ8 whole entry, looked up): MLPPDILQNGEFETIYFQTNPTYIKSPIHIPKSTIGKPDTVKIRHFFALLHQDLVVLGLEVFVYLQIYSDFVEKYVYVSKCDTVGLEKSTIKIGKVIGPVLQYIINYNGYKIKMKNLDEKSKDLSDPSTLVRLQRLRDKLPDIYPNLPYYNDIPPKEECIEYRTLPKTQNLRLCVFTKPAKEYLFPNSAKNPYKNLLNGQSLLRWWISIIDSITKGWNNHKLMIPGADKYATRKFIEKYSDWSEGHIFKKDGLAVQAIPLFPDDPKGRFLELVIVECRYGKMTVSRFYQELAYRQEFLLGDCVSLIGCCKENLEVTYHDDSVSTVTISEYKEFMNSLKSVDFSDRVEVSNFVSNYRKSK
SKKanGAS inh = S. pyogenes SKKanGAS growth inhibitors in kanamycin, primary screen, streptokinase expression inhibitor project, SKKanGAS strain, BacTiter-Glo luminescence | 6 h | inhibition, % at 7.5 µM | 300,000 tested, 1.3% active;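 active = mean replicate score, as percent of positive control median, at least 50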;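 also: strain carries kanamycin resistance gene driven by streptokinase promoter and grows in 40 µg/ml kanamycin; loss of luminescence reflects streptokinase promoter inhibition or plain growth inhibition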
WT yeast gro inh = growth inhibition of WT strain, primary screen, mitochondrial fusion inhibitor project, WT and mutant strains, chemical genetic. mitochondrial fusion phenotypic screen. inhibition, % at 10 µM. 190,000 tested, 2.1% active; in the data active = inhibition above about 58%; tested in S. cerevisiae
PHOSPHO1 block = PubChem AID 1565. inhibition, % at 13.3 µM. 290,000 tested, 1.1% active. recombinant PHOSPHO1, absorbance phosphatase assay; in the data active = inhibition above about 60%
Target sequence (Q8TCT1 whole entry, looked up): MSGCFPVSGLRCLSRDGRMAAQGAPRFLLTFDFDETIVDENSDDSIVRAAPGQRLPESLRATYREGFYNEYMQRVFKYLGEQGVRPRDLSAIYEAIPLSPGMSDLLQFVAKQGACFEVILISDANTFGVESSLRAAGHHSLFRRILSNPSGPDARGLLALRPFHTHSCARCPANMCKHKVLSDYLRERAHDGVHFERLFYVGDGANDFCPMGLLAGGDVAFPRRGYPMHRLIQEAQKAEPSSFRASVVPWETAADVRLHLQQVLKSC
TPT1 inhibitor = Candida albicans TPT1 enzyme inhibitors, primary screen, biochemical, fluorescence polarization. AID 1962, 2009. 300,000 tested, 0.81% active. tRNA 2'-phosphotransferase TPT1 (Candida albicans SC5314). inhibition, % at 5 µM. recombinant caTPT1, FP RNA substrate dephosphorylation;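 active = inhibition above the mean of all tested compounds plus 3 SD, set per screening campaign, cut at about 24% in these data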
Each line names hits and unclear results; the compound was inactive in the other large screens. Shown are actives, neighbours in structure and some others; about 3.9% of the full set was active somewhere.

O=C(Nc1ccc([N+](=O)[O-])cc1)Nc1ccc(Cl)cc1F	SKKanGAS inh 58 (no result: Rtt109 Vps75)
C/C(=N\NC(=S)NCCc1ccccc1)c1cccc(Br)c1	none
CN(c1ccc(C(=O)NCc2ccccn2)cc1)S(=O)(=O)c1ccc(Cl)cc1	PHOSPHO1 block 61 (no result: WT yeast gro inh)
CC(C)c1ccc(NS(=O)(=O)c2ccc(-n3cccn3)cc2)cc1	none (no result: WT yeast gro inh)
O=C(CSc1nnc(C2CC2)n1Cc1ccccc1)c1cc2ccccc2o1	PHOSPHO1 block 97.1
COC(=O)NNC(=O)c1ccc(Cl)cc1Cl	none
CCOC(=O)/C(=C\c1cccnc1)C(=O)c1cc(C(C)=O)c(Nc2ccccc2)s1	WT yeast gro inh 84
O=C(/C=C/Nc1ccc(S(=O)(=O)Nc2cnc3ccccc3n2)cc1)c1ccccc1	none (no result: WT yeast gro inh)
CCOC(=O)C1=C(C)NC(SCC(=O)Nc2nc(C)cs2)=C(C#N)C1c1cccs1 (stereo not drawn)	PHOSPHO1 block 76 (no result: Rtt109 Vps75)
CO[C@H]1C=CO[C@@]2(C)Oc3c(C)c(O)c4c(O)c(c5c(nc6cc(C)ccn65)c4c3C2=O)NC(=O)C(C)=CC=C[C@H](C)[C@H](O)[C@@H](C)[C@@H](O)[C@@H](C)[C@H](OC(C)=O)[C@@H]1C	SKKanGAS inh 104.7 (no result: Rtt109 Vps75, TPT1 inhibitor)
CC(C)Cn1c(-c2csc(C(C)C)c2)n[nH]c1=S	WT yeast gro inh 66.7
CC(C)c1c(C(=O)N/N=C/C2CC=CCC2)nnn1-c1nonc1N (stereo not drawn)	none (no result: WT yeast gro inh)
COc1ccc(OCCC(=O)N2CCCCC2)cc1	WT yeast gro inh 88
Cc1cc2nc(-c3ccc[nH]c3=O)n(Cc3ccc(F)cc3)c2cc1C	none (no result: WT yeast gro inh)
COc1ccc(NC(=O)COC(=O)c2cc(Cl)ccc2O)cc1S(=O)(=O)N1CCCCC1	none (no result: Platelet DG rel, SKKanGAS inh, WT yeast gro inh, PHOSPHO1 block, TPT1 inhibitor)
COc1ccccc1NC(=O)NC1(C(=O)N2CCOCC2)CCCCC1	none (no result: WT yeast gro inh)
C=CCOc1ccc(C(=O)n2cc(C(=O)OC)c3ccccc32)cc1	none (no result: WT yeast gro inh)
S=C(NCc1ccccc1)N1CCN(Cc2ccc3c(c2)OCO3)CC1	WT yeast gro inh 60.4
COC(=O)C(C)(C)ONC(=O)Nc1ccc(C)cc1	none
CCc1ccccc1NC(=O)C1CCN(C(=O)c2ccc([N+](=O)[O-])cc2)CC1	Rtt109 Vps75 57.6
C=CCSc1nnc(-c2ccccc2N=Cc2c(C)[nH]n(-c3ccccc3)c2=O)c(=O)[nH]1	PHOSPHO1 block 69
CN(CC(=O)Nc1ccc(N2CCOCC2)cc1)C(=O)C12CC3CC(CC(C3)C1)C2	none (no result: WT yeast gro inh, PHOSPHO1 block)
Cc1ccc2oc(C(=O)N3CCC(O)(c4cccc(C(F)(F)F)c4)CC3)c(C)c2c1	none (no result: WT yeast gro inh)
CCCS(=O)(=O)c1c(S(=O)(=O)CCC)c2ccccn2c1C(=O)OC	none
COC(=O)c1[nH]c2cccc(Cl)c2c1NC(=O)CN(C)C1CCCCC1	WT yeast gro inh 61 (no result: Platelet DG rel, SKKanGAS inh)
N#CCCN(Cc1ccccc1)S(=O)(=O)c1cccs1	none (no result: WT yeast gro inh)
C[C@@]12C(=O)N(c3cccc(F)c3)C(=O)N1[C@@H]1c3ccccc3OC[C@@H]1[C@H]2c1ccccc1	none (no result: Platelet DG rel, SKKanGAS inh, WT yeast gro inh, PHOSPHO1 block, TPT1 inhibitor)
Cc1ccccc1CS(=O)(=O)CCC(=O)NCc1ccc(F)cc1Cl	none (no result: WT yeast gro inh)
CC(=O)C1=NN(c2ccccc2)C(c2cccs2)N1c1ccc(N(C)C)cc1 (stereo not drawn)	none (no result: WT yeast gro inh)
C[C@H]1COC(=O)CC/C=C\C[C@H](CC(=O)N(CCO)Cc2ccccc2)C(=O)N1	none (no result: Platelet DG rel, SKKanGAS inh, WT yeast gro inh, PHOSPHO1 block, TPT1 inhibitor)
COc1ccc(Cn2cnc3c(N)c(C)c(C)cc32)cc1	none (no result: Rtt109 Vps75)
COc1ccccc1N1CCN(C(=O)CCC(=O)Nc2nnc(C(C)C)s2)CC1	none (no result: WT yeast gro inh)
Cc1nc(COC(=O)c2ccc(S(=O)(=O)N3CCCC3)cc2)cs1	PHOSPHO1 block 81
NCC12CC3CC(C1)CC(c1ccc(Cl)cc1)(C3)C2	Rtt109 Vps75 50.9, WT yeast gro inh 73.3
CC1CN(C(=O)c2ccccc2NS(=O)(=O)c2ccc(Cl)cc2)CC(C)O1 (stereo not drawn)	none (no result: Platelet DG rel, SKKanGAS inh, WT yeast gro inh, PHOSPHO1 block, TPT1 inhibitor)
CCOC(=O)c1ccccc1NC(=O)COC(=O)CCNS(=O)(=O)c1cccs1	none (no result: Platelet DG rel, SKKanGAS inh, WT yeast gro inh, PHOSPHO1 block, TPT1 inhibitor)
CCOC(=O)CCc1c(C)c2ccc(OCC(=O)N3CCOCC3)c(C)c2oc1=O	PHOSPHO1 block 62 (no result: WT yeast gro inh)
c1ccc2c(C3=NNC(=NC4CC4)SC3)c[nH]c2c1	Platelet DG rel 56
COc1ccc(-c2csc(Nc3ccc(S(=O)(=O)Nc4cc(OC)nc(OC)n4)cc3)n2)cc1	SKKanGAS inh inconclusive
Cc1ccc(CNC(=O)CNC(=S)N(Cc2ccccc2)Cc2ccccc2F)cc1	WT yeast gro inh 74 (no result: TPT1 inhibitor)
COc1ccc(CNC(=O)COC(=O)c2ccc(S(=O)(=O)N3CCOCC3)cc2)cc1	none (no result: Platelet DG rel, SKKanGAS inh, WT yeast gro inh, PHOSPHO1 block, TPT1 inhibitor)
Cc1ccccc1Oc1ccc2c(c1)[C@@H]1C[C@H](N(C)C(=O)c3ccc(C#N)cc3)[C@H]([C@H](C)O)C(=O)N1CC2	none (no result: Platelet DG rel, SKKanGAS inh, WT yeast gro inh, PHOSPHO1 block, TPT1 inhibitor)
CCC(C)c1ccc(NC(=S)NC(C)C2CCCO2)cc1 (stereo not drawn)	WT yeast gro inh 66
COc1ccc(Cn2c(-c3ccc(OC)cc3)n[nH]c2=S)cc1	none (no result: WT yeast gro inh, PHOSPHO1 block)
N=C1S/C(=C\c2ccc(-c3ccccc3C(=O)O)o2)C(=O)N1c1ccc2c(c1)OCO2	none (no result: TPT1 inhibitor)
CC(C)(C)C(=O)NC(=S)NNC(=O)c1ccc(-c2ccccc2)cc1	SKKanGAS inh 91, WT yeast gro inh 67
CNc1ccccc1C(C)(C)c1cc(-c2cc(C)cc(C)c2)no1	none
O=C(c1ccc(O)cc1)c1ccc(C(=O)c2ccc(O)cc2)cc1	SKKanGAS inh 83
COc1ccccc1NC(=O)NC1(C(=O)N2CCCCCC2)CCCCC1	Platelet DG rel 53
Cc1ccc(NCc2n[nH]c(=S)n2Cc2ccccc2)cc1Cl	WT yeast gro inh 67 (no result: TPT1 inhibitor)
Cn1c(=O)[nH]c(=O)c2c1nc(SCCN1CCCCC1)n2CCCc1ccccc1	Rtt109 Vps75 inconclusive, PHOSPHO1 block 88 (no result: Platelet DG rel, SKKanGAS inh)
CCOc1cc(/C=N/NC(=O)CSc2nncn2C)ccc1OCc1cccc(C)c1	Rtt109 Vps75 50
O=C(COc1ccc(Br)cc1)NNC(=O)c1ccc(-n2cncn2)c([N+](=O)[O-])c1	none (no result: Platelet DG rel, SKKanGAS inh, WT yeast gro inh, PHOSPHO1 block, TPT1 inhibitor)
Cc1ccc(NC(=O)CN2C(=O)S/C(=C\c3cccn3-c3cccc(C(=O)O)c3)C2=O)c(C)c1	SKKanGAS inh 59, PHOSPHO1 block 102
Cc1nnc(N2C(=O)C(O)=C(C(=O)c3ccco3)C2c2cccc([N+](=O)[O-])c2)s1 (stereo not drawn)	none (no result: WT yeast gro inh)
CCCOc1ccc(C(=O)NNC(=S)NC(=O)c2cccs2)cc1	SKKanGAS inh 74 (no result: WT yeast gro inh)
Cc1ccc(-n2nnnc2SCC(=O)N2CCc3ccccc3C2)c(C)c1	WT yeast gro inh 61
CCn1c(CSc2nc3ccccc3s2)nnc1SCC(=O)c1ccc(Cl)cc1	PHOSPHO1 block 73.4
COc1ccccc1OCC(=O)NC1CCCc2ccccc21 (stereo not drawn)	none (no result: WT yeast gro inh)
CC(=O)N1N=C(c2ccccc2)CC1c1cn(Cc2ccccc2)c2ccccc12 (stereo not drawn)	none
Cn1c(=Nc2ccc(N3CCOCC3)cc2)ccc2ccccc21	PHOSPHO1 block 96
CCOc1ccc(-c2ccc(SC)nn2)cc1	Platelet DG rel 95, WT yeast gro inh 68
